Results published in PubChem BioAssay (NCATS).
Inconclusive results are not listed. Active and inactive are the calls of the source. Calls follow the shape of the dose curve; as a rule, active = well fitted curve in the direction sought with a large enough effect; inconclusive = small, poorly fitted or top-dose-only effect, or another doubt; inactive = no such curve, though single readings can be large; an effect the other way counts as inactive or inconclusive.

How the values were obtained:
[1] = tested on: Zika virus NS2B-NS3 protease (linked construct); assay: Primary screen NINDS Rhodamine qHTS for Zika virus inhibitors (AID 1347160); also: nearly all actives have a fitted effect of over 55% in size
Summary of the method: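 Percent inhibition, normalized to uninhibited and enzyme-free controls, is fitted to a 4-parameter Hill equation. Fluorescence change comes from a 15-min cleavage of 1.5 microM bis-peptide Rhodamine110 substrate by 25 nM linked NS2B-NS3 at room temperature.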

[2] = OV-KATE Cancer Cell Toxicity qHTS against the NCATS CANVASS Library (AID 1347345)
Summary of the method: (§1)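 1000 cells/well seeded and rested 4 h at 37 °C before pin transfer of compounds in an 11-pnt series. Exposure 72 h at 37 °C/5% CO2; viability by CellTiter-Glo luminescence after 15 min at room temperature.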

[3] = HPAF-II Cancer Cell Toxicity qHTS against the NCATS CANVASS Library (AID 1347346); also: series mostly up to about 38 µM; nearly all actives have a fitted effect of over 55% in size
Summary of the method: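 HPAF-II cells were seeded at 1000 cells/well, allowed to settle for 4 h at 37 degrees C, then exposed to compounds in an 11-point series for 72 h. Viability was read by CellTiter-Glo luminescence.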

[4] = UWB1.289 Cancer Cell Toxicity qHTS against the NCATS CANVASS Library (AID 1347347); also: series mostly up to about 38 µM; nearly all actives have a fitted effect of over 60% in size
Summary of the method: as §1

[5] = OV-SAHO Cancer Cell Toxicity qHTS against the NCATS CANVASS Library (AID 1347348); also: series mostly up to about 38 µM; nearly all actives have a fitted effect of over 55% in size
Summary of the method: as §1

[6] = Panc-1005 Cancer Cell Toxicity qHTS against the NCATS CANVASS Library (AID 1347349); also: series mostly up to about 38 µM; nearly all actives have a fitted effect of over 60% in size
Summary of the method: as §1

[7] = SW1088 Cancer Cell Toxicity qHTS against the NCATS CANVASS Library (AID 1347350); also: series mostly up to about 38 µM; nearly all actives have a fitted effect of over 75% in size
Summary of the method: as §1

[8] = U-118MG Cancer Cell Toxicity qHTS against the NCATS CANVASS Library (AID 1347351); also: series mostly up to about 38 µM
Summary of the method: as §1

[9] = COV-362 Cancer Cell Toxicity qHTS against the NCATS CANVASS Library (AID 1347352); also: series mostly up to about 38 µM
Summary of the method: (§2)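 Cells were seeded at 1000 per well and allowed to settle 4 hours at 37 degrees C before pin transfer of compounds as an 11-point series. Viability was read by CellTiter-Glo luminescence after 72 hours' exposure.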

[10] = A2780 Cisplatin Sensitive Ovarian Cancer Cell Toxicity qHTS against the NCATS CANVASS Library (AID 1347353); also: nearly all actives have a fitted effect of over 60% in size
Summary of the method: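 A2780 cisplatin-sensitive cells (750 per well) were seeded, left 4 h at 37 °C, then pin-dosed in an 11-point series. After 72 h at 37 °C/5% CO2, viability was measured as ATPLite luminescence.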

[11] = UWB1.289-WTBRCA1 Cancer Cell Toxicity qHTS against the NCATS CANVASS Library (AID 1347354)
Summary of the method: as §2

[12] = HPAF-II 24hr Apoptosis Induction qHTS against the NCATS CANVASS Library (AID 1347356)
Summary of the method: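 HPAF-II cells (500/well) in DMEM + 10% FBS were treated with an 11-point compound series for 24 hours at 37 degrees C. Caspase-3/7 activity was then read by Caspase-Glo DEVD luminescence after 15 min.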

[13] = HEK293 18hr Apoptosis Induction qHTS against the NCATS CANVASS Library (AID 1347357)
Summary of the method: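 HEK293 cells (500 per well, DMEM with 10% FBS) were treated with natural products, incubated 18 hours at 37 degrees C, then caspase-3/7 activity was read by Caspase-Glo luminescence after 15 min at room temperature.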

[14] = HPAF-II 12hr Apoptosis Induction qHTS against the NCATS CANVASS Library (AID 1347358)
Summary of the method: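 HPAF-II cells (500/well, DMEM + 10% FBS) were exposed to compounds for 12 hours at 37 degrees C. Caspase-3/7 activity was then read by Caspase-Glo 3/7 luminescence after 15 min at room temperature.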

[15] = HEK293 24hr Apoptosis Induction qHTS against the NCATS CANVASS Library (AID 1347359)
Summary of the method: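 Caspase-3/7 activation measured as luminescence from the DEVD-based Caspase-Glo reagent, 15 min at room temperature, following 24-hour compound treatment of HEK293 cells.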

[16] = HEK293 12hr Apoptosis Induction qHTS against the NCATS CANVASS Library (AID 1347361)
Summary of the method: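 Read-out: Caspase-Glo 3/7 luminescence (DEVD substrate), 15 min RT. Preceded by 12 h compound exposure of HEK293, 500 cells/well, 11-pt qHTS titration; doxorubicin titration as control.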

[17] = tested on: NAD(P)H diaphorase (Clostridium kluyveri); assay: Diaphorse counterscreen qHTS: Assay Interference Panel against the NCATS CANVASS Library (AID 1347362)
Summary of the method: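 Counterscreen for coupling-enzyme interference: resorufin fluorescence from resazurin/NADH turnover, read after 5 min at room temperature. Compounds were tested over an 11-point series after 15 min dark preincubation with diaphorase in PBS-Tween.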

[18] = target: Luciferin 4-monooxygenase (Photinus pyralis) (UniProt P08659); assay: Firefly luciferase counterscreen qHTS: Assay Interference Panel against the NCATS CANVASS Library (AID 1347363); also: series mostly up to about 57 µM
Chain of Luciferin 4-monooxygenase (Photinus pyralis) (P08659 whole entry, looked up): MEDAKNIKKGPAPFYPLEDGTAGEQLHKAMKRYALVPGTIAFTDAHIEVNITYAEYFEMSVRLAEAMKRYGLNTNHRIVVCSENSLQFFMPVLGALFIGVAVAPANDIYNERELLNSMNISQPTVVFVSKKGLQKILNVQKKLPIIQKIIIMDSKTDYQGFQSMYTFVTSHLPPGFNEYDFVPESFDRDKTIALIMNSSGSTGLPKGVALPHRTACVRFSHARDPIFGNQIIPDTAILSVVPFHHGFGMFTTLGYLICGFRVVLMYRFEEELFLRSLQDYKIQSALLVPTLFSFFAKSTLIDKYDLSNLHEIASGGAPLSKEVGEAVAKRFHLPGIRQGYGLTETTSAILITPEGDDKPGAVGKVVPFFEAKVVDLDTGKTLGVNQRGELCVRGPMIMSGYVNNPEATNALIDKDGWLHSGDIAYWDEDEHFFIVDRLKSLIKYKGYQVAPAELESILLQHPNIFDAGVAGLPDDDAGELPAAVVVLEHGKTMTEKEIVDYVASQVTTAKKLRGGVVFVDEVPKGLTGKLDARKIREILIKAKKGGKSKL
Summary of the method: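 Luminescence inhibition readout: compounds (11-point qHTS) sat 15 min at room temperature with substrate mix (0.013 mM luciferin and ATP), then firefly luciferase was added and signal read 5 min later.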

[19] = KB-8-5-11 Cancer Cell Toxicity qHTS against the NCATS CANVASS Library (AID 1347364); also: nearly all actives have a fitted effect of over 75% in size
Summary of the method: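 KB-8-5-11 cells (500/well) in DMEM + 10% FBS were exposed to compounds in an 11-point qHTS series for 72 hr at 37C, 5% CO2. Viability was read by CellTiter-Glo luminescence.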

[20] = KB-3-1 Cancer Cell Toxicity qHTS against the NCATS CANVASS Library (AID 1347366); also: nearly all actives have a fitted effect of over 75% in size
Summary of the method: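 KB-3-1 cells (500 cells/well) in DMEM + 10% FBS were treated with compounds for 72 hr at 37C, 5% CO2. Viability was read as CellTiter-Glo luminescence after 10 minutes at room temperature.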

[21] = qHTS for ATAD5 Agonist screened against the NCATS CANVASS Library (AID 1347367);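 also: luciferase reporter driven by ATAD5 which rises upon DNA damage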
Summary of the method: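 HEK293T cells stably carrying an ATAD5-controlled luciferase reporter (2000 cells/well) attached for 5 hr, then received compounds in an 11-point series for 16hr at 37C. Luminescence was read after a 30 min room-temperature reagent step.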

[22] = G06 Cancer Cell Toxicity qHTS against the NCATS CANVASS Library (AID 1347368); also: series mostly up to about 46 µM; nearly all actives have a fitted effect of over 60% in size
Summary of the method: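 G06 dog glioma cells seeded at 500 cells/well were exposed to compounds (11-point qHTS series) for 72 hr at 37C, 5% CO2; viability read as ATP content by CellTiterGlo luminescence.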

Measured: Potency

O=Cc1ccc2n1C[C@@]1(C[C@H](O)[C@@H](CO)O1)OC2
inactive: all assays above
